Test results: PubChem BioAssay
The source made the active and inactive calls.

Assays:
[1] = small molecules captured by biotinylated probe aFSTL3 – biochemical, small-molecule microarray, fluorescence 635/667, stem cell growth factor project, primary screen (AID 1064); settings: higher = more signal;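 further: measures binding of the biotinylated anti-FSTL3 antibody to printed compounds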
[2] = binders from COS7 lysate, DM2A8 probe, primary screen, torsin A project, cell lysate, small-molecule microarray, fluorescence 635/667 (AID 1065); settings: higher = more signal, COS7 lysate expressing mutant human TOR1A
[3] = small molecules captured by biotinylated probe aFGF2 – biochemical, small-molecule microarray, fluorescence 635/667, stem cell growth factor project, primary screen (AID 1067); settings: higher = more signal;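 further: measures binding of biotinylated aFGF2 protein to printed compounds on slides; z-score merges feature fluorescence and signal-to-noise across triplicate slides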
[4] = small molecules captured by biotinylated probe aFGF10 – biochemical, small-molecule microarray, fluorescence 635/667, stem cell growth factor project, primary screen (AID 1071); settings: higher = more signal;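 further: score merges 667 nm spot intensity and signal to noise from triplicate slides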
[5] = biological target: Neurogenic locus notch homolog protein 2 (Homo sapiens) (UniProt Q04721); experiment: small molecules binding Notch2 protein – biochemical, small-molecule microarray, 635 nm fluorescence, stem cell growth factors, primary screen (AID 1073); settings: higher = more signal
Neurogenic locus notch homolog protein 2 (Homo sapiens), sequence (Q04721 whole entry, looked up, canonical isoform): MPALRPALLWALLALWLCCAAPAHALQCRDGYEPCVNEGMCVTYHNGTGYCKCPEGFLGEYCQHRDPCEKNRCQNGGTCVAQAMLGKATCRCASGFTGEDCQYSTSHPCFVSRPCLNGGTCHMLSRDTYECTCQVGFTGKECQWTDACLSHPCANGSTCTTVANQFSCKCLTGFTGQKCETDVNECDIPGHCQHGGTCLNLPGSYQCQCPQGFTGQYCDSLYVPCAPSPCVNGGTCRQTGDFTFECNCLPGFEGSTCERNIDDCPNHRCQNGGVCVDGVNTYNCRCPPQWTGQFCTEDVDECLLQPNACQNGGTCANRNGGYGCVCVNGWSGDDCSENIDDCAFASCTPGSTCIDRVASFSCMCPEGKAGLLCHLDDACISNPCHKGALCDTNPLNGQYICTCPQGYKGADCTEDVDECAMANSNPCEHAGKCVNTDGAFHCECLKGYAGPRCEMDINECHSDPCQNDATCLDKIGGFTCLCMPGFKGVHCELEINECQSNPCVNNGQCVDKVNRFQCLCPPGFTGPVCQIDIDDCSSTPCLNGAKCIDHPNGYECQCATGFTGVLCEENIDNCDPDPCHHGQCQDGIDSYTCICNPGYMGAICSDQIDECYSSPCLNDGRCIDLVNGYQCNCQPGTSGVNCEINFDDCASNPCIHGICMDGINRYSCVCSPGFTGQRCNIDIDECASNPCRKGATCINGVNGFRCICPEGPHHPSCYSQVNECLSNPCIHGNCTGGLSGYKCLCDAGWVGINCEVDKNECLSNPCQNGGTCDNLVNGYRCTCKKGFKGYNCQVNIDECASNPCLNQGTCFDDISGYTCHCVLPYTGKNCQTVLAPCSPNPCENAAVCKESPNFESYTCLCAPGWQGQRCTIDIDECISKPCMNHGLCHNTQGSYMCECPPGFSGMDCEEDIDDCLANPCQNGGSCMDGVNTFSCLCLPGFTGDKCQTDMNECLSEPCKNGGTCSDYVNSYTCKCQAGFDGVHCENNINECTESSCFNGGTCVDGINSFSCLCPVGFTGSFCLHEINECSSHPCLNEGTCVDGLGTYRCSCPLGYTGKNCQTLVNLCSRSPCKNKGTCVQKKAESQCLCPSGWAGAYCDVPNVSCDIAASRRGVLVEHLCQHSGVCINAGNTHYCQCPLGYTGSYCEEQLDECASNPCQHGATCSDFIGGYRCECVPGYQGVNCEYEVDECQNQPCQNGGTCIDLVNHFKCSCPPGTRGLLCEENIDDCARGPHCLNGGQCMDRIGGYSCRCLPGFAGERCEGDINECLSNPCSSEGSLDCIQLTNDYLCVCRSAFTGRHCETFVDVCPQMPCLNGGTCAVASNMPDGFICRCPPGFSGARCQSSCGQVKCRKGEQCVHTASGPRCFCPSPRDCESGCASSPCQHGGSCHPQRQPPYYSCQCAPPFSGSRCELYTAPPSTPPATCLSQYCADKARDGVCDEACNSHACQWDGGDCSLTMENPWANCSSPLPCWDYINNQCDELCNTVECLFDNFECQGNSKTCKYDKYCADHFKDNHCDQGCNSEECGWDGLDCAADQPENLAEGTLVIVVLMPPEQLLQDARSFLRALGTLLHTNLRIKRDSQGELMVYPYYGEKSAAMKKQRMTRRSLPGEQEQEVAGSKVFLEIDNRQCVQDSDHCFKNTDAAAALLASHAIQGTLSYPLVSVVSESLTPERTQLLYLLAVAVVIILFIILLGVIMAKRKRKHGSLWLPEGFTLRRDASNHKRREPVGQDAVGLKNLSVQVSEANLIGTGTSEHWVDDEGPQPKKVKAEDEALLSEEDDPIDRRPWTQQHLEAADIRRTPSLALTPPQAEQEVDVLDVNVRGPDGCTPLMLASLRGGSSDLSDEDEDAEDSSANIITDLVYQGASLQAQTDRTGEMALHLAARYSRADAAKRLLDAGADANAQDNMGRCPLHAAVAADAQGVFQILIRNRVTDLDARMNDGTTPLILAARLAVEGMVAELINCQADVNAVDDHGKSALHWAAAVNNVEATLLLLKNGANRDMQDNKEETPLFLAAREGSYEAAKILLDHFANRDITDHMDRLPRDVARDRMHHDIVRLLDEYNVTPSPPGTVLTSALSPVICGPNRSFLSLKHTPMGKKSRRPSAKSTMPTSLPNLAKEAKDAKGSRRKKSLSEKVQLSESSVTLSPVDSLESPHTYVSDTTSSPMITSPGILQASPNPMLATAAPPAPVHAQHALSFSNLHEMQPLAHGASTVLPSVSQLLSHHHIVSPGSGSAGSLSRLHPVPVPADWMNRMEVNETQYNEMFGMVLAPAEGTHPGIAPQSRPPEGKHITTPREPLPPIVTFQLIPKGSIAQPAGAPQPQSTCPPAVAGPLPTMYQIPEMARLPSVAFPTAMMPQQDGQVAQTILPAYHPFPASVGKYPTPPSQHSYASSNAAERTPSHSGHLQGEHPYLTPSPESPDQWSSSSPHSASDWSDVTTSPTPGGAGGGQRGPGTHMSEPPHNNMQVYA

[6] = biological target: Pro-neuregulin-1, membrane-bound isoform (Homo sapiens) (UniProt Q02297); experiment: small molecules binding neuregulin-1 protein – biochemical, small-molecule microarray, fluorescence 635/667, psychiatric disease protein project, primary screen (AID 1075); settings: NRG1 binding, 635 nm fluorescence, higher = more signal;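 further: score combines 667 nm spot fluorescence with signal to noise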
Pro-neuregulin-1, membrane-bound isoform (Homo sapiens), sequence (Q02297 whole entry, looked up, the tested form may be a part, canonical isoform): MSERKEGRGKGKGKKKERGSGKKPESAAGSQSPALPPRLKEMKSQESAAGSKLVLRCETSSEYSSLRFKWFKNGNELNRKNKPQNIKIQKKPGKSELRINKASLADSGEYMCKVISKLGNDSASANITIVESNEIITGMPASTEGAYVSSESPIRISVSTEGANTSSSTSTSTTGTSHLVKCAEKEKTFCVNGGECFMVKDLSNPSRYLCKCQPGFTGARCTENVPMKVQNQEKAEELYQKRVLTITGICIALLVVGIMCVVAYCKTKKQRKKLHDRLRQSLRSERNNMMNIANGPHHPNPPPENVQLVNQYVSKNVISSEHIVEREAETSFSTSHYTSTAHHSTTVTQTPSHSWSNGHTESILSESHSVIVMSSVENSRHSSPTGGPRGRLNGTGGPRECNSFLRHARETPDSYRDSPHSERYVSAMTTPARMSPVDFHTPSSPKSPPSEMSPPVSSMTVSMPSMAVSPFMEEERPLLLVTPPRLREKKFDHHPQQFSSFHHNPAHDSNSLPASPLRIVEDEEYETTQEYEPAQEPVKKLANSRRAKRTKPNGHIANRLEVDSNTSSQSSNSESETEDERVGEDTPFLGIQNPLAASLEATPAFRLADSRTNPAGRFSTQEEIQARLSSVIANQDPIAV

[7] = system: Neuregulin-1 EGF-like domain; experiment: small molecules binding NRG1 EGF domain – biochemical, small-molecule microarray, 635 nm fluorescence, primary screen (AID 1081); settings: higher = more signal;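 further: binding of the protein to compounds printed on small-molecule microarray slides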
[8] = FRG1 expression reporter modulators in myotubes – cell-based, C2C12 myotubes, firefly/Renilla luciferase, luminescence, FRG1 inhibition for FSHD, primary screen (AID 1084); settings: FRG1 promoter luciferase, higher = more signal, called active from +8 up or from −8 down
[9] = small molecules captured by biotinylated probe aFST – biochemical, small-molecule microarray, fluorescence 635/667, stem cell growth factor project, primary screen (AID 1086); settings: higher = more signal;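 further: score merges 667 nm fluorescence with signal-to-noise of each printed compound spot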
[10] = binders of probe aHhip on microarray, primary screen, stem cell growth factor project, biochemical, small-molecule microarray, fluorescence 635/667 (AID 1087); settings: higher = more signal;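 further: score merges spot fluorescence at 667nm with spot signal to noise ratio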

Compound | composite z-score [1] | composite z-score [2] | composite z-score [3] | composite z-score [4] | composite z-score [5] | composite z-score [6] | composite z-score [7] | z-score [8] | composite z-score [9] | composite z-score [10]
C=CCC(OC(C)=O)[C@@H]1[C@@H](N(Cc2cc3ccccc3o2)C(=O)c2cccc3ccccc23)c2cc(OCCCO)ccc2N1C(=O)c1ccc(-c2ccccc2)cc1 (stereo not given in full) | 0.118 | -0.203 | -0.108 | 0.0904 | 0.0918 | 0.142 | -0.164 | -0.408 (inactive) | 0.101 | -0.137
COCCOC(=O)N1C(=O)[C@@]2(c3cc(C#CC4(O)CCCCCC4)ccc31)[C@H](c1ccccc1OCCO)N1[C@H](c3ccccc3)[C@H](c3ccccc3)OC(=O)[C@H]1[C@@H]2C(=O)N1CCN(c2ncccn2)CC1 | -0.383 | 0.604 | -0.0425 | 0.801 | 1.08 | 1.15 | 1.26 | -0.422 (inactive) | 0.484 | -0.134
C=CCOC(=O)[C@H]1[C@@H]2C(=O)O[C@@H](c3ccccc3)[C@@H](c3ccccc3)N2[C@@H](c2ccc(OCCOC(=O)[C@@H]3C[C@@H]4C(=O)N[C@@H](CCCCNC(C)=O)C(=O)N4[C@@H]3c3ccc(O)cc3)cc2)[C@]12C(=O)Nc1ccccc12 | -0.475 | 0.973 | -0.0512 | 0.483 | 0.795 | 1.26 | 1.32 | 0.159 (inactive) | -0.0579 | 0.0176
COCCOC(=O)N1C(=O)[C@@]2(c3cc(C#CCNC(N)=O)ccc31)[C@H](C(=O)N1CCN(c3ncccn3)CC1)[C@H]1C(=O)O[C@H](c3ccccc3)[C@H](c3ccccc3)N1[C@@H]2c1ccc(OCCO)cc1 | 0.0392 | 0.382 | 0.0465 | 0.719 | 0.795 | 0.821 | 0.87 | 0.0006 (inactive) | 0.601 | 0.0939
CC(C)=CCCC(C)=CC(O)C1C=CC2C(=O)N(C)C(=O)C2N1Nc1ccccc1 (stereo not given) | 0.0019 | 0.708 | 0.231 | 0.942 | 1.6 | 1.72 | 1.2 | -1.04 (inactive) | 1.24 | -0.159
COCCOC(=O)N1C(=O)[C@@]2(c3cc(C#CCC(C(=O)OC)C(=O)OC)ccc31)[C@H](c1ccccc1OCCO)N1[C@H](c3ccccc3)[C@H](c3ccccc3)OC(=O)[C@H]1[C@@H]2C(=O)N1CCN(c2ncccn2)CC1 | -0.266 | 0.273 | 0.137 | 0.432 | 0.986 | 1.32 | 1.2 | -0.796 (inactive) | 0.74 | 0.03
O=C1C2C=CC(C(O)Cc3ccccc3)N(n3cnnc3)C2C(=O)N1Cc1ccccc1 (stereo not given) | 0.442 | -0.0532 | 0.038 | 0.426 | 1.43 | 0.489 | 0.984 | 0.793 (inactive) | 0.307 | -0.186
COc1ccc(C(O)C2C=CC3C(=O)N(Cc4ccccc4)C(=O)C3N2n2cnnc2)cc1OCc1ccccc1 (stereo not given) | -0.0405 | -0.209 | -0.0996 | 0.193 | -0.0176 | 0.834 | 0.613 | 0.364 (inactive) | 0.777 | -0.0296
C=C[C@H](OC)[C@@H](OC(=O)Nc1ccc(OC)cc1)c1ccc(O)c(F)c1 | 0.348 | 0.242 | -0.175 | -0.827 | -1.31 | 1.11 | 0.804 | 2.95 (inactive) | -0.922 | -0.0994
CCOC(=O)C1=CC[C@@H](c2ccccc2)N(S(=O)(=O)c2ccc(C)cc2)[C@H]1c1ccccc1C | 0.158 | -0.0515 | -0.0895 | 0.49 | 1.47 | 0.393 | 0.714 | -3.47 (inactive) | 0.789 | 0.115
COc1ccc([Si](C)(C)[C@H]2[C@H](CC(=O)N3Cc4ccccc4C[C@H]3CO)O[C@@]3(C(=O)N(Cc4cccc(N5CCC5=O)c4)c4ccccc43)[C@@H]2C)cc1 | -0.26 | 0.479 | -0.07 | 0.726 | 0.793 | 0.871 | 1.29 | -2.41 (inactive) | 0.256 | -0.13
Cc1ccc(S[C@]2(C(=O)NCCCN(C)C)CC(=O)N(Cc3cc(C(F)(F)F)cc(C(F)(F)F)c3)[C@@H]2c2ccc(CO)cc2)cc1 | -0.16 | -0.594 | -0.159 | -0.145 | -1.28 | 0.494 | -0.624 | 0.318 (inactive) | -0.482 | -0.0645
C=CCC(OC(C)=O)[C@@H]1[C@@H](N(Cc2ccc(-c3cccc(C(F)(F)F)c3)o2)C(=O)c2ccc(C)cc2)c2cc(OCCCO)ccc2N1C(=O)Cc1ccc2ccccc2c1 (stereo not given in full) | 0.0498 | -0.752 | -0.102 | 0.205 | -0.564 | -0.326 | -0.513 | -0.201 (inactive) | 0.0714 | -0.134
O=C1C2C=CC(C(O)CCc3ccccc3)N(Nc3ccccc3F)C2C(=O)N1c1ccccc1 (stereo not given) | -0.114 | 0.203 | 0.179 | 0.763 | 1.68 | 0.572 | 1.15 | 0.957 (inactive) | 1.16 | -0.191
CN(C)C(=O)[C@@]1(CCS(=O)(=O)c2ccccc2)COC(c2ccc(OCCCO)cc2)=N1 | 0.578 | -0.149 | 0.127 | 0.568 | 0.331 | 1.8 | 1.36 | -2.05 (inactive) | 0.47 | -0.141
COc1ccc(C#Cc2ccc3c(c2)[C@]2(C(=O)N3)[C@H](c3ccccc3OCCO)N3[C@H](c4ccccc4)[C@H](c4ccccc4)OC(=O)[C@H]3[C@@H]2C(=O)Nc2nc3ccccc3s2)cc1 | -0.541 | -0.0327 | -0.0232 | 0.615 | 1.18 | 0.65 | 1.17 | 2.1 (inactive) | 0.362 | -0.0618

Compound | composite z-score [1] | composite z-score [2] | composite z-score [3] | composite z-score [4] | composite z-score [5] | composite z-score [6] | composite z-score [7] | z-score [8] | composite z-score [9] | composite z-score [10]
CN(C)CCCCCCNC(=O)[C@H]1C[C@H]2C(=O)N[C@@H](CCCCN)C(=O)N2[C@H]1c1cccc(OCCO)c1 | 3.62 | 2.48 | 0.898 | 1.15 | 1.65 | 2.67 | 1.55 | 3.88 (inactive) | 3.58 | 3.28
COC(=O)[C@@]1(CCC(=O)OC(C)(C)C)N=C(c2ccc(OCCCO)cc2)O[C@H]1c1ccccc1N=[N+]=[N-] | 0.165 | -0.15 | -0.0354 | -0.312 | -0.0015 | 1.26 | 1.06 | 3.09 (inactive) | -0.161 | 0.119
C=C(/C(=C/C[C@H](OC(C)=O)c1ccc(CO)o1)c1cc(C(=O)OC)ccc1OC)C(C)C | -0.0849 | -0.442 | -0.0637 | 0.597 | 0.102 | -0.306 | 0.53 | -0.601 (inactive) | 0.031 | 0.119
COCCOC(=O)N1C(=O)[C@@]2(c3cc(C#Cc4ccc(OC)cc4)ccc31)[C@H](c1ccc(OCCO)cc1)N1[C@H](c3ccccc3)[C@H](c3ccccc3)OC(=O)[C@H]1[C@@H]2C(=O)N1CCN(c2ncccn2)CC1 | -0.144 | 0.316 | -0.0113 | 0.397 | 0.926 | -0.318 | 1.13 | 0.598 (inactive) | 0.736 | 0.0176
CC1(C)[C@@H]2CC(C(O)C3C=CC4C(=O)N(Cc5ccccc5)C(=O)C4N3n3cnnc3)=C[C@H]1C2 (stereo not given in full) | -0.0224 | 0.839 | 0.0119 | 0.959 | 1.33 | 1.56 | 1.39 | 0.349 (inactive) | 1.06 | 0.0053
CCOC(=O)C1=C[C@@H](C(C)(C)C)N(S(=O)(=O)c2ccc(C)cc2)[C@H]1c1ccc(F)cc1 | -0.272 | 0.59 | 0.0434 | 0.619 | 1.59 | -0.11 | 0.69 | -0.705 (inactive) | 1.05 | -0.0324
COC(=O)[C@@]1(Cc2ccc(F)cc2)[C@H]2c3cc(C(=O)N4CCCC4)n(CCCNc4ncc(C(F)(F)F)cc4Cl)c3C[C@H]2CN1C(=O)c1ccccc1 | 0.785 | -0.245 | 0.222 | 0.564 | 1.66 | 1.73 | 1.3 | 0.506 (inactive) | 0.977 | 0.449
COC(=O)[C@@]1(Cc2ccccc2)N=C(c2ccc(OCCCO)cc2)O[C@H]1c1ccccc1 | 0.348 | 0.0099 | 0.0243 | 0.531 | -0.165 | 1.5 | 0.939 | -2.3 (inactive) | -0.053 | -0.169
O=C(NCCO)C1=C[C@H](Oc2ccccc2I)[C@@H](O)[C@H](N(Cc2ccco2)C(=O)Cc2ccccc2)C1 | 0.0391 | 0.208 | -0.112 | 0.236 | 0.299 | -0.352 | -0.473 | 0.157 (inactive) | -0.0165 | 0.12
Cc1ccc(S[C@]2(C(=O)NCCCN(C)C)CC(=O)N(Cc3ccccc3C(F)(F)F)[C@@H]2c2ccc(CO)cc2)cc1 | 0.678 | -0.554 | -0.138 | -0.572 | -1.37 | 0.907 | -1.08 | -1.31 (inactive) | 0.0539 | -0.0994
COCCOC(=O)N1C(=O)[C@@]2(c3ccccc31)[C@H](c1ccc(O)cc1)N1[C@H](c3ccccc3)[C@H](c3ccccc3)OC(=O)[C@H]1[C@@H]2C(=O)Nc1nc2ccccc2s1 | 0.161 | 0.912 | -0.0441 | 0.175 | 1.16 | 1.38 | 1.11 | -0.929 (inactive) | 0.5 | 0.0139
C=C(C(=O)CC[C@@H](OC(=O)c1cccnc1)c1ccccc1OCCO)C(C)C | -0.44 | 0.447 | -0.119 | 0.0736 | 0.151 | 0.21 | 0.624 | -0.151 (inactive) | 0.0397 | 0.0156
C=CCC(OC(C)=O)[C@@H]1[C@@H](N(Cc2ccc(-c3ccccc3)cc2)C(=O)c2ccc(-c3ccccc3)cc2)c2cc(OCCCO)ccc2N1C(=O)Cc1ccc2ccccc2c1 (stereo not given in full) | -0.519 | 0.574 | -0.117 | 0.0381 | 0.186 | 0.0278 | -0.6 | 0.187 (inactive) | 0.2 | -0.0631
C[C@H]1NC(=O)[C@@]23C(=O)N[C@@H](Cc4ccccc4)C2[C@H](C)[C@@]2(C)O[C@H]2C3/C=C/C/C=C\CNC(=O)[C@@H]2CCCN2C1=O (stereo not given in full) | -0.468 | -0.454 | 0.0653 | 0.479 | 0.521 | 0.425 | 0.909 | 0.182 (inactive) | 0.145 | -0.132
CO[C@H]1O[C@H](CO)[C@@H](OC(=O)Nc2ccc(Oc3ccccc3)cc2)[C@H](OC(=O)Nc2ccc3c(c2)OCO3)[C@H]1OC(=O)Nc1ccc2c(c1)OCO2 | 0.522 | 1.24 | 0.178 | 1.21 | 1.5 | 1.69 | 1.15 | 5.22 (inactive) | 0.968 | 0.241
C#C[C@H](O[Si](C#Cc1ccc(Oc2ccccc2)cc1)(C(C)C)C(C)C)c1ccccc1 | -0.247 | 1.27 | -0.0613 | 0.853 | 1.25 | 0.206 | 0.801 | 0.297 (inactive) | 0.315 | -0.0994
